Test results taken from PubChem BioAssay AID602388 (National Center for Advancing Translational Sciences (NCATS), 2012).
The other results are listed elsewhere or left out. Results filed as inconclusive are left out. Activity calls are given as the source filed them. The call rests on the fitted dose curve; in most records, active means well fitted inhibition curve with a large enough effect; inconclusive means small, poorly fitted or top-dose-only effect; inactive means flat fitted curve, though single readings scatter.

These compounds were tested against Regulator of G-protein signaling 4 (Homo sapiens) (UniProt P49798) (assay: qHTS for Inhibitors of Regulator of G Protein Signaling(RGS) 4: Hit Validation). Details: RGS4 GAP activity, Transcreener GDP fluorescence polarization.
Excerpt: G-protein-coupled receptors (GPCRs) are well-established targets for drug discovery and development. Members of the "regulator of G-protein signaling" (RGS)-protein superfamily have recently emerged as critical modulators of specific GPCR signaling pathways. […] Combining specific RGS domain inhibitors with existing GPCR agonists should potentiate cellular responses and could also increase the specificity of action of existing therapeutics. Small molecule modulators of RGS domain activity should also have clinical utility in inhibiting or potentiating the actions of endogenous GPCR agonists. In particular, the diversity of RGS proteins with highly localized and dynamically regulated distributions in the human brain makes this family of proteins attractive targets for pharmacotherapy of central nervous system (CNS) disorders such as Parkinson's disease, schizophrenia, and anxiety. […] This assay was used to screen the NIH Molecular Libraries Small Molecule Repository (MLSMR) in order to identify a small molecule that inhibits RGS4. NIH Chemical Genomics Center [NCGC] NIH Molecular Libraries Probe Centers Network [MLPCN] MLPCN Grant: DA030555 Assay Submitter (PI): David Siderovski, University of North Carolina Chapel Hill (School of Medicine)
Two microliters of 500nM (2x working concentration) is dispensed into black medium-binding solid-bottom Kalypsys plates. Then with the Kalypsys pintool 23nl of control and compounds are transferred; the control compound is […] CCG-4986 (working concentration). […] An initial fluorescent polarization read (620 nm/688 nm) is performed on the Envision before the plate is incubated for 90 minutes at 30 deg C at a relative humidity of 80%. The plate is once more centrifuged at 1000 RPM for 15 seconds and another Envision fluorescent polarization (620 nm/688 nm) read is carried out.

Regulator of G-protein signaling 4 (Homo sapiens), sequence (P49798 whole entry, looked up, the tested form may be a part): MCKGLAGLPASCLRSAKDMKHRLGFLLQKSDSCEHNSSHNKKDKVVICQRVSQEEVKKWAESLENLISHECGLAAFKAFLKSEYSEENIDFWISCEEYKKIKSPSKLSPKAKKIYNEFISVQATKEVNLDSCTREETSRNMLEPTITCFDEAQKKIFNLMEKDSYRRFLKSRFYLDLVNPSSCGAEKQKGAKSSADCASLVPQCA

Potency, active:
O=C(Nc1nc(-c2ccncc2)cs1)C1COc2ccccc2O1 (stereo not drawn) 5.32 µM
Cc1ccc(-n2nc(-c3ccco3)cc2C(=O)NCc2cccnc2)cc1 6.7 µM
Cc1ccc(-c2nc3ccccn3c2Nc2c(C)cccc2C)o1 10.6 µM
